High-throughput results deposited in PubChem by National Center for Advancing Translational Sciences (NCATS).
VDR inh: Inhibitors of the vitamin D receptor (VDR): qHTS; Vitamin D3 receptor (Homo sapiens), P11473; actives 0.93% (n = 400,000); Potency, µM, usual class: inhibitors; VDR-SRC2-3 peptide fluorescence polarization, 2 h
Target sequence (P11473 whole entry, looked up): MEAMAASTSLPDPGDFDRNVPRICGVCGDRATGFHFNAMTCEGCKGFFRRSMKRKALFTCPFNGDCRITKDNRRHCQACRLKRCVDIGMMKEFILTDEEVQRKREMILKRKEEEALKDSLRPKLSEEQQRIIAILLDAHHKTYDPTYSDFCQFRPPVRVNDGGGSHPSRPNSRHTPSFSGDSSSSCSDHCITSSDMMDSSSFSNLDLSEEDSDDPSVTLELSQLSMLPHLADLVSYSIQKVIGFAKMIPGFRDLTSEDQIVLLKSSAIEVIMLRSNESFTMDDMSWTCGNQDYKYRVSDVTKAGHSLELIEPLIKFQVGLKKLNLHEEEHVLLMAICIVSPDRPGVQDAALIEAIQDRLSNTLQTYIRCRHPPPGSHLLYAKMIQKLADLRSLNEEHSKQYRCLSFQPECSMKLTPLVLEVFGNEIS
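After 23 nl compound addition and a short centrifugation, plates sat for 2 hours at ambient temperature; polarization of fluorescence then indicated loss of VDR binding to peptide SRC2-3.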
Sfp inh: qHTS Assay for Inhibitors of Bacillus subtilis Sfp phosphopantetheinyl transferase (PPTase); Biochemical Sfp PPTase activity, qHTS; 4'-phosphopantetheinyl transferase ffp (Bacillus subtilis), Q9F4F7; actives 3.5% (n = 310,000); Potency, µM, most hits filed as inhibitors;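 note: the enzyme is Sfp with the accession as filed and its product quenches rhodamine fluorescence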
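Step 1, compound plus 15 nM Sfp-PPTase, 15 min, room temperature. Step 2, add rhodamine-CoA (5 uM) and BHQ-2-YbbR (12.5 uM). Step 3, read 525/598 nm fluorescence at 0 and 30 min.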
Mm-Cpn inhibitor: Inhibitors of TCP-1 ring complex (TRiC) of Methanococcus maripaludis (MmCpn): qHTS; actives 0.031% (n = 330,000); Potency, µM (doses to about 76.9 µM), usual class: inhibitors; Chaperonin Mm-Cpn (Methanococcus maripaludis); AID 504842, 2011; purified Mm-Cpn ATPase, ADP Transcreener TR-FRET; note: nearly all actives have a fitted effect of over 80% in size
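ATPase turnover read by TR-FRET ADP competition (Eu cryptate antibody/ADP-d2, 665/590 nm): 10uM ATP final, 25nM Mm-CPN final, 30 min 37degC after 10-min compound preincubation, pH 7.4 Tris/KCl/MgCl2/DTT buffer.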
G9a inh: qHTS Assay for Inhibitors of Histone Lysine Methyltransferase G9a; G9a H3K9 monomethylation, AlphaScreen, 2 h; AID 504332, 2011; actives 8.8% (n = 350,000); Histone-lysine N-methyltransferase EHMT2 (Homo sapiens), Q96KQ7; Potency, µM (highest dose often 102 µM), hits mostly inhibitors; note: nearly all actives have a fitted effect of over 75% in size
Target sequence (Q96KQ7 913-1193 limits assumed): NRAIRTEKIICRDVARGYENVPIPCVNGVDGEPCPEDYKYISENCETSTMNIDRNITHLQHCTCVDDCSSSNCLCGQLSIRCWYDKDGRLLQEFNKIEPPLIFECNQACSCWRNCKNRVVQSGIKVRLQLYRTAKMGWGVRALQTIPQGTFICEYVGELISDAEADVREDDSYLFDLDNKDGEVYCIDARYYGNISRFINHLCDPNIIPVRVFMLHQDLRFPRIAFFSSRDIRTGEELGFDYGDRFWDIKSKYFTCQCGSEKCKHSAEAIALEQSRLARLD
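Methyltransferase reactions run at room temperature for 2 h (20 nM enzyme, 500 nM biotin-H3K9 peptide, 20 uM SAM) after a 15 min compound preincubation; product detected by AlphaScreen beads and anti-H3K9me1 antibody.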
CCT modulator: High-Throughput Screening for Modulators of Cytosolic Chaperonin Activity; purified chaperonin ATPase assay, HTRF ADP detection, 30 min; activity change, % (no concentration beside the values), hits read low; actives 0.3% (n = 360,000); in the data active = activity change below about -30%
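ATPase activity: ADP formed was measured by HTRF Transcreener (665/615 nm ratio) after 30 min at 37 deg C with 10 uM ATP. Compounds screened at one 76 uM concentration against 40 or 20 nM TRiC in Tris pH 7.4/KCl/MgCl2/DTT buffer.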
PLK1 PBD block: qHTS for Inhibitors of PLK1-PDB (polo-like kinase 1 - polo-box domain): Primary Screen; Serine/threonine-protein kinase PLK1 (Homo sapiens), P53350; AID 720504, 2013; actives 2.8% (n = 360,000); Plk1 PBD binding of FITC phosphopeptide, fluorescence polarization; Potency, µM, hits mostly inhibitors; note: series mostly up to about 57 µM; nearly all actives have a fitted effect of over 65% in size
Numbers stand for hits; . = inactive; ? = inconclusive; / = not tested or not shown; ! = not confirmed by another sample; [ ] = another dose, or the depositor's remark. Most compounds without a hit are left out; they make up all but 10% or so of the library. Unless noted, calls come from the whole dose curve; as a rule, active = well fitted curve in the direction sought with a large enough effect; inconclusive = small, poorly fitted or top-dose-only effect, or another doubt; inactive = no such curve, though single readings can be large; an effect the other way counts as inactive or inconclusive.

SMILES | VDR inh | Sfp inh | Mm-Cpn inhibitor | G9a inh | CCT modulator | PLK1 PBD block
C=CCc1ccc(OCCN2CCc3ccccc3C2)c(OC)c1 | . | ? | . | 10µM | . | .
COc1ccc(CC(=O)NC2CC(=O)N(c3ccc4c(c3)OCCO4)C2)cc1 (stereo unspecified) | . | / | / | . | / | /
Cc1cccc(NC2=NCC(=O)N2Cc2cccs2)c1 | . | . | . | 71µM | . | .
Cc1cccc(NC(=O)c2ccc(CN3CC(=O)N4CCCCC4C3=O)cc2)c1C (stereo unspecified) | . | / | / | . | / | /
O=C1C(c2ccc(F)cc2)N(CCc2ccccc2)C(=O)CN1C1CCCCC1 (stereo unspecified) | . | / | / | . | / | /
CN1CCN(C(=O)/C(=C/c2ccccc2)c2ccccc2)CC1 | . | . | . | . | . | .
O=S(=O)(c1cccc(-c2csc(-c3cccnc3)n2)c1)N1CCOCC1 | . | . | ? | 71µM | . | .
CCCC12CN3CC(C)(CN(C1)C3c1ccc(CC)cc1)C2=O (stereo unspecified) | . | / | / | ? | / | /
COC(=O)c1c(SCC(=O)Nc2cccc(Cl)c2C)[nH]c2ccccc2c1=O | . | / | / | . | / | /
CSC1=NC(C)(C)C=C(/C=C/c2ccc(Cl)cc2)N1 | 32µM | 40µM | . | 28µM | . | ?
N#Cc1nc(-c2ccccc2)oc1N1CCN(C(=O)c2ccco2)CC1 | . | . | . | 39.8µM | . | .
O=[N+]([O-])c1ccc(CSc2nc3ccccc3[nH]2)cc1 | . | . | . | 28.2µM | . | .
COc1ccccc1S(=O)(=O)Cc1ccc(C(=O)NCc2ccc(Cl)cc2)o1 | . | / | / | . | / | /
Cn1ccnc1SCC(=O)c1ccc(Cl)cc1 | . | ? | . | 50.1µM | . | .
O=C(c1ccc(Cl)c(S(=O)(=O)N2CCCC2)c1)N1CCN(c2ccc(F)cc2)CC1 | . | . | . | 45µM | . | .
O=C(NCCN1C(=O)S/C(=C\c2cccnc2)C1=O)c1ccc([N+](=O)[O-])s1 | . | / | . | 14.1µM | . | .
N#Cc1ccc(CN2CC[C@@]3(CCCN(S(=O)(=O)c4ccccc4)C3)C2)cc1 | ? | . | / | .[12.7 µM] | / | /
Cc1ccc(C2CC2c2n[nH]c(=S)n2-c2cccc(Cl)c2)cc1 (stereo unspecified) | . | . | . | 10µM | . | .
COc1ccccc1N1CCN(S(=O)(=O)c2c[nH]c(=O)[nH]c2=O)CC1 | . | / | . | 20µM | . | .
Cc1c(C(=O)NCCN2C(=O)S/C(=C\c3cccnc3)C2=O)cccc1[N+](=O)[O-] | . | . | . | . | . | .
Cc1ccccc1C(=O)Nc1ccc2c(C#N)c3nc4ccccc4nc3n2c1 | . | 56.2µM | . | 5.01µM | . | .
C=CCSc1nc2c(c(=O)[nH]1)C(c1ccccc1)C(C#N)=C(N)O2 (stereo unspecified) | . | . | . | . | . | .
COc1ccccc1CNC(=O)Cn1ncn2c(cc3sccc32)c1=O | . | / | / | . | / | /
CCOc1cc(/C=C(/C#N)C(=O)Nc2ccc(OC)cc2)ccc1OCc1ccc(C(=O)O)cc1 | . | . | . | 56.2µM | . | 26.7µM
Cc1ccc(C(=O)NCC(=O)OCC(=O)/C=C2\N(C)c3ccccc3C2(C)C)cc1C | ? | . | . | . | . | 30µM
SMILES | VDR inh | Sfp inh | Mm-Cpn inhibitor | G9a inh | CCT modulator | PLK1 PBD block
O=C(NC(=S)Nn1cnc2c(cnn2-c2ccccc2)c1=O)c1ccc(Cl)cc1 | . | . | . | 44.7µM | . | ?
CCC(C)c1ccc(NC(=S)N2CCN(C(=O)C3CCCO3)CC2)cc1 (stereo unspecified) | . | . | . | . | -74.0 | .
Cc1ccc(C(=O)N(Cc2ccc(N(C)C)cc2)Cc2ccco2)cc1 | . | / | / | 14.1µM | / | /
COc1ccc2nc(CNC(=O)C3CCC(=O)N(CCc4ccccc4)C3)[nH]c2c1 (stereo unspecified) | . | . | . | / | -56 | .
COc1cc(C2Nc3ccc4ncccc4c3C3=C2C(=O)CCC3)ccc1O (stereo unspecified) | . | . | . | 50.1µM | . | .
COc1ccc(OC)c(C2CC(=O)c3c([nH]c(C(=O)OCc4ccc(C)cc4)c3C)C2)c1 (stereo unspecified) | . | / | / | . | / | /
COc1cc(CN2CCN(S(=O)(=O)c3ccccc3)CC2)cc(OC)c1O | . | / | / | 10µM | / | /
COc1ccccc1/C(C)=N/NC(=O)c1nnn(-c2nonc2N)c1C(C)C | ? | . | . | . | . | 12µM
COc1cccc(CNS(=O)(=O)c2ccc(S(=O)(=O)N3CCCC3)cc2)c1 | . | 10µM | . | / | . | .
Cc1ccc(CN(Cc2ccco2)C(=S)NCC(=O)NCc2cccnc2)cc1 | . | 22.4µM | . | 12.6µM | . | ?
Cc1cccn2c(=O)c3cc(C(=O)NCCN4CCOCC4)c(=N)n(CCCN4CCOCC4)c3nc12 | . | . | . | 50µM | . | .
COc1ccc(N2C(=O)c3cccc4cccc(c34)C2=O)cc1 | . | . | . | . | . | .
Cn1c(Cc2ccccc2)nnc1SCC(=O)Nc1ccc2c(c1)OCO2 | . | . | . | . | . | .
Oc1c(Br)cc(Br)cc1-c1nc2ccccc2s1 | . | / | / | . | / | /
CCN1c2ccccc2-c2nc(SCC(=O)Nc3cccc(C)c3C)ncc2S1(=O)=O | . | / | / | . | / | /
CCNc1oc(COc2ccccc2F)nc1C#N | . | . | . | 39.8µM | . | .
c1csc(CNc2ncnc3ccc(-c4ccc5c(c4)OCO5)cc23)c1 | . | . | . | .[12.7 µM] | / | /
COc1ccc(C)cc1NC(=O)CSc1nnc(COc2ccc(Cl)cc2)n1Cc1ccco1 | . | ? | . | ? | . | .
COc1ccc(C(=O)NNC(=O)CCC(=O)NNC(=O)c2ccc(OC)cc2)cc1 | . | . | . | 7.9µM | . | .
CCOC(=O)c1noc2ncn(CC(=O)Nc3ccccc3OC)c(=O)c12 | . | / | / | . | / | /
COc1ccc(N2C(=O)CC(NNc3ncc(Cl)cc3Cl)C2=O)cc1 (stereo unspecified) | . | 50.1µM | . | ? | . | .
Cc1ccc2c(=O)cc(C(=O)Nc3nc4ccc(Cl)cc4s3)oc2c1C | . | / | / | . | / | /
COc1ccc(C2NC(C(=O)O)Cc3c2[nH]c2ccccc32)cc1CN1CCN(c2ccc(F)cc2)CC1 (stereo unspecified) | . | . | .[15.4 µM] | .[12.7 µM] | . | .
